We go through 47 molecules from PubChem BioAssay AID720513 (Broad Institute, 2013).

In all, about 2,100 compounds went through this assay and about 480 (23%) were called active. Inconclusive results (about 5%) are left out.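 Rule for the calls: active = fitted curve reaches 40% activation at or below the top valid concentration, in every replicate test; inconclusive = replicate tests disagree on the call; inactive = the rest, including activity in the opposite direction.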 These entries were drawn from the full list. Results with a measured potency or affinity are listed apart.

The assay is described as follows: activators raising PGC1a acetylation in cells, dose response, cell-based, cherry-picked samples, set 6 (AID 720513).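 Note: cells made to overexpress flag tagged PGC1a plus GCN5 acetyltransferase by viral infection.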 The settings on record: U2OS PGC1a acetylation AlphaLISA, overnight, 0 = neutral, -100 = inhibitor control; series mostly up to 19.5 µM; activation (acetylation increase): at the top concentration. (Bead proximity is the source of the signal in Alpha formats.)
As to `COC(=O)c1cccc(NC(=O)CSc2nnc(C)n2C)c1`, the “activation (acetylation increase)” value was -21.3% (inactive). Still for that read-out and setting: the figure for `COc1ccccc1Nc1nc(NCCC(C)C)nc(N)c1[N+](=O)[O-]` is 27% (inactive).

In the case of `Cn1nnnc1Sc1ncnc2scc(-c3cccc(S(C)(=O)=O)c3)c12`, the “activation (acetylation increase)” value was -11.9% (inactive).

For `Cc1ccc(C)c(S(=O)(=O)N(C(=O)c2ccncc2)c2ccc(OC(=O)c3ccncc3)cc2)c1`, the “activation (acetylation increase)” value is -16% (inactive). With `C=CCNC(=O)c1cnn(-c2ccccc2)c1-c1ccccc1`, the “activation (acetylation increase)” value was -2.56% (inactive). The same measure, in the same setting: the figure for `CO[C@@H]1CN(C)C(=O)c2ccc(NC(C)=O)cc2OC[C@@H](C)N(C(=O)Cc2cccnc2)C[C@@H]1C` is 28.7% (inactive); for `O=C(Cn1ncc(Cl)c(Cl)c1=O)NCC1CCCCC1` it is -101% (inactive); for `C[C@@H]1CN([C@H](C)CO)C(=O)Cc2cc(NC(=O)CCC(F)(F)F)ccc2O[C@H]1CN(C)S(C)(=O)=O` it is -4.24% (inactive). Regarding `CCOC(=O)C1=C(Nc2ccccc2)OCC1=O`, the “activation (acetylation increase)” value is 4.43% (inactive). Turning to `CC1=CCC2C(=O)N(c3cccc(C(=O)NCc4ccccc4)c3)C(=O)C2C1` (configuration not stated), the “activation (acetylation increase)” value was 11.3% (inactive). On the same count and under the same terms, to `O=C(NCc1cccnc1)/C(=C/c1ccc(-c2ccc(Cl)cc2)o1)S(=O)(=O)c1ccccc1` belongs -92% (inactive); to `Cc1ccc(S(=O)(=O)Nc2cccc3c2O[C@H](CN(C)Cc2ccc(Cl)c(Cl)c2)[C@@H](C)CN([C@@H](C)CO)C3=O)cc1`, 28.7% (inactive). Same read-out and setting: the figure for `CN(C)c1nc(SCCOC(=O)COc2ccc(Cl)cc2Cl)nc(N(C)C)n1` is -18.6% (inactive); for `CC(=O)Nc1ccc2c(CSc3nncs3)cc(=O)oc2c1` it is -36.6% (inactive). For the molecule `CCCc1cc(=O)oc2cc(C)cc(O)c12`, the “activation (acetylation increase)” value was 29.2% (inactive).

Take `COC(=O)[C@]1(Cc2ccccc2)N=C(c2ccc(OCCCO)cc2)O[C@@H]1c1ccccc1CN=[N+]=[N-]`: the “activation (acetylation increase)” value is 21.8% [at 10 µM] (inactive). As to `O=[N+]([O-])c1cc(F)c2cccnc2c1O`, the “activation (acetylation increase)” value is -22.2% (inactive). As to `Cc1ccc2[nH]c3ccccc3c(=O)c2c1`, the “activation (acetylation increase)” value is 35.3% (inactive). On the same count and under the same terms, to `CCN(CC(=O)Nc1ccccc1C(F)(F)F)C(=O)CCSc1ccc(F)cc1` belongs -15.4% (inactive); to `O=C(CCNNC(=O)c1ccncc1)NCc1ccccc1`, 17.4% (inactive); to `O=C(NCc1cccnc1)C1CC(=O)N(C2CCCCC2)C1` (configuration not stated), 8.12% (inactive). In the case of `O=C(NCc1cccnc1)/C(=C\c1ccc(-c2cccc(Cl)c2)o1)S(=O)(=O)c1ccccc1`, the “activation (acetylation increase)” value was -82.5% (inactive).

Take `O=C(NCc1cccnc1)/C(=C\c1ccc(-c2ccc(Cl)c(Cl)c2)o1)S(=O)(=O)c1ccccc1`: the “activation (acetylation increase)” value was -100% (inactive). With `O=C(Cc1ccccn1)NCC[C@H]1CC[C@@H](NC(=O)Nc2ccc(C(F)(F)F)cc2)[C@@H](CO)O1`, the “activation (acetylation increase)” value was 6.59% (inactive). Same read-out and setting: to `O=C(NC1=NCCS1)C1CC(=O)N(c2ccccc2)C1` (configuration not stated) belongs -2.16% (inactive). Take `O=C(Nc1cccc2[nH]ncc12)c1ccc(F)cc1`: the “activation (acetylation increase)” value was -26.8% (inactive). Same read-out and setting: to `O=C(C[C@@H]1CC[C@@H](NC(=O)C2CCC2)[C@H](CO)O1)NCC1CC1` belongs -10.2% (inactive). Same read-out and setting: to `CCC(=O)Nc1ccc(C(=O)COC(=O)c2sc(C)nc2C)cc1` belongs 13.9% (inactive); to `CC(C)C[C@H]1CNC(=S)N1CC1CCCN1C[C@H](Cc1ccccc1)N1C[C@H](Cc2ccc(O)cc2)N(CC2CCCCCC2)C1=S` (some centres not stated), 26% (inactive). On to `CC(N=C1NS(=O)(=O)c2ccccc21)C(=O)NCCCc1ccccc1` (configuration not stated), for which the “activation (acetylation increase)” value was -53.2% (inactive).

`CCOc1ccc2nc(NCCNC(=O)Nc3ccccc3)c(C#N)cc2c1`: the “activation (acetylation increase)” value is -44.2% (inactive). As for `Cc1ccccc1OCC(O)CNC1CCC(NCC(O)COc2ccccc2C)CC1` (configuration not stated), the “activation (acetylation increase)” value is -100% (inactive). The same measure, in the same setting: to `C[C@H](CO)N1C[C@H](C)[C@H](CN(C)C(=O)CN(C)C)Oc2cc(-c3cncnc3)ccc2S1(=O)=O` belongs 25.6% (inactive); to `CCN1CCN(Cc2ccc(NC(=O)c3cc(NC(=O)c4cncc(-c5ccc(C#N)cc5)c4)cc(OC)c3)cc2C(F)(F)F)CC1`, -96.9% (inactive); to `COc1ccc(OCCc2nnc(N)s2)cc1`, 14.7% (inactive). Same read-out and setting: the figure for `CN(NC(=O)c1ccccc1F)c1nc(C(F)(F)F)nc2ccccc12` is -8.44% (inactive); for `C[C@@H](C(=O)Nc1nc2ccc(F)cc2s1)N1C(=O)C2CC=CCC2C1=O` (some centres not stated) it is -25.2% (inactive). On the same count and under the same terms, to `C[C@@H]1CN([C@H](C)CO)S(=O)(=O)c2ccc(C#CC3CCCC3)cc2O[C@H]1CN(C)C` belongs 36.3% (inactive); to `O=C(NCC1CC1)Nc1ccccc1F`, -3.11% (inactive). Consider `C/C=C/c1ccc2c(c1)O[C@@H](CN(C)C(=O)NC(C)C)[C@H](C)CN([C@H](C)CO)S2(=O)=O`, for which the “activation (acetylation increase)” value was 8.88% (inactive). Still for that read-out and setting: the figure for `COc1ccccc1CN1C[C@@H]2N[C@H](C1)C2c1ccc(-c2ccccc2)cc1` (some centres not stated) is -3.96% (inactive). With `COc1cc(CN2C[C@@H]3N[C@H](C2)C3c2ccc(-c3cccc(OC)c3)cc2)cc(OC)c1` (some centres not stated), the molecule was classed as inactive.

Take `Fc1ccc(-c2ccc(C3[C@@H]4CN(Cc5ccccc5)C[C@H]3N4)cc2)cc1` (some centres not stated): the “activation (acetylation increase)” value is -91.3% [at 21 µM] (inactive). As for `Cc1cccc(-c2ccc(C3[C@@H]4CN(Cc5cccc(F)c5)C[C@H]3N4)cc2)c1` (some centres not stated), the “activation (acetylation increase)” value was -44.5% (inactive). The same measure, in the same setting: the figure for `COc1ccc(-c2ccc(C3[C@@H]4CN(Cc5ccccn5)C[C@H]3N4)cc2)cc1` (some centres not stated) is -17.6% (inactive); for `Fc1cccc(CN2C[C@@H]3N[C@H](C2)C3c2ccc(-c3ccccc3)cc2)c1` (some centres not stated) it is -98% [at 21 µM] (inactive); for `COc1cccc(-c2ccc(C3[C@@H]4CN(Cc5cccc(F)c5)C[C@H]3N4)cc2)c1` (some centres not stated) it is -97.7% [at 21 µM] (inactive).
